# Reference: PubChem BioAssay (NCATS)
# The source made the active and inactive calls. How the calls were made is not given here.
# Columns and labels:
# [1] = Immunotoxin (HA22) sensitization/mitigation study. Vehicle arm (PBS) (AID 1159510); conditions: cancer cells viability with PBS vehicle (HA22 study); series mostly up to 46.1 µM
# [2] = Immunotoxin (SS1P) sensitization/mitigation study. Vehicle arm (DMEM) (AID 1159513); conditions: cell viability with vehicle (DMEM); series mostly up to 46.1 µM
# Potency means the concentration at half of the fitted maximal effect.
SMILES,Potency [1],Potency [2]
O=C1C(CCC(O)c2ccc(F)cc2)C(c2ccc(O)cc2)N1c1ccc(F)cc1 (configuration not stated),inactive,inactive
CCOc1ccc(Nc2nc(-c3c(C)nc4ccccn34)cs2)cc1,10.5 nM (active),0.0059 µM (active)
Nc1ccccc1NC(=O)c1ccc(CNC(=O)OCc2cccnc2)cc1,526 nM (active),5.9 µM (active)
OCCn1cc(-c2cnc3nnn(Cc4ccc5ncccc5c4)c3n2)cn1,inactive,inactive
CN1CC[C@@H](c2c(O)cc(O)c3c(=O)cc(-c4ccccc4Cl)oc23)[C@@H](O)C1,16.6 nM (active),0.0469 µM (active)
CCc1cc(-c2n[nH]c(C)c2-c2ccc3c(c2)OCCO3)c(O)cc1O,16600 nM (active),2.64 µM (active)
CC(C)c1ccccc1Cc1cc(C(=O)Nc2ccc(S(=O)(=O)c3ccccc3C(C)(C)C)cc2)c(O)c(O)c1O,743 nM (active),3.72 µM (active)
Cc1cccc(C=NNc2cc(N3CCOCC3)nc(OCCc3ccccn3)n2)c1,4690 nM (active),20.9 µM (active)
Fc1cc(-c2cccc3ncc(-c4cnn(C5CCNCC5)c4)nc23)cc(F)c1CN1CCOCC1,23500 nM (active),23.5 µM (active)
CN([C@@H](Cc1ccc(OS(=O)(=O)c2cccc3cnccc23)cc1)C(=O)N1CCN(c2ccccc2)CC1)S(=O)(=O)c1cccc2cnccc12,inactive,inactive
Cc1n[nH]c(C)c1Cc1sc2c(c1C(=O)N1C[C@H](O)CO1)c(=O)n(C)c(=O)n2CC(C)C,1.9 nM (active),inactive
